Test results published in the supplement of paper PMC7866885, “A novel bicyclic 2,4-diaminopyrimidine inhibitor of Streptococcus suis dihydrofolate reductase” (PeerJ, 2021).
± gives the standard deviation.

These compounds were tested on Streptococcus suis P1/7 (assay: percent growth relative to DMSO control; higher = less growth inhibition). Settings: 10 µM; incubation time 18 h.
Description: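 CLSI broth microdilution: 5x10^4 CFU of Streptococcus suis (strain P1/7 or HE06) incubated with 10 µM Pathogen Box compound in cation-adjusted Mueller Hinton broth, 37 °C, 5% CO2, 18 h. Growth read as OD600 and expressed as percent of the DMSO-treated control (100%); mean ± SD of three independent experiments.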

Structure (SMILES) | percent growth [%]
CCOc1ccc2cc(-c3nn(C(C)(C)C)c(N)c3C(N)=O)cnc2c1 | 83.1 ± 23
Cc1ccc(NC(=O)c2cc(S(=O)(=O)NC(C)(C)C)ccc2C)nc1 | 75.6 ± 20
O=C(Nc1cnc2ccccc2c1)c1cccc(-n2cnnn2)c1 | 106 ± 28
N#Cc1ccc(-c2ccc(OCC(N)=O)cc2)cc1 | 94.4 ± 35
CCN(CC)S(=O)(=O)c1ccc(C(=O)Nc2cc(C)nn2-c2nc(C)c(C)c(=O)[nH]2)cc1 | 3.31 ± 3.3
Nc1nc(N)c2c3c(sc2n1)CN(Cc1ccccc1)CC3 | 87.8 ± 9.9
O=C(CN1CCOCC1)Nc1ccc2ncnc(Nc3ccc(OCc4cccc(F)c4)c(Cl)c3)c2c1 | 63 ± 18
CC(C)(C)OC(=O)N1CCC(Cn2nc(-c3cnc4ccccc4c3)c3c(N)ncnc32)CC1 | 74.1 ± 6.8
Cc1ccc2nc(Cl)c(CNCc3cccs3)cc2c1 | 100 ± 21
CCN(CC)CCCCCCNc1cc(OC)cc2c(C)ccnc12 | 83.2 ± 15
COc1cc(C2=NCCN2)ccc1-n1cc(-c2cccc(C3=NCCN3)c2)nn1 | 63.4 ± 23
CCn1cnc2c(Nc3cc(F)cc(F)c3)nc(C#N)nc21 | 75.3 ± 24
COc1cccc(OC)c1C(=O)Nc1ccc(Cl)c(-c2nc3ccccc3s2)c1 | 119 ± 45
Cn1c(=O)c2c(S(C)(=O)=O)snc2n(C)c1=O | 93 ± 120
Cc1cc(Nc2ccc(C(F)(F)F)cc2)n2ccnc2n1 | 97.6 ± 41
CC1CCCCN1C(=O)NCCc1coc(-c2ccc(F)cc2)n1 (stereo not given) | 120 ± 87
CS(=O)(=O)c1ccccc1C(=O)N(Cc1ccccc1)c1ccccc1 | 107 ± 33
CNc1nnc(Sc2cnn(-c3ccccc3)c(=O)c2Cl)s1 | 110 ± 52
CC1(COc2ccc(N3CCC(Oc4ccc(OC(F)(F)F)cc4)CC3)cc2)Cn2cc([N+](=O)[O-])nc2O1 (stereo not given) | 114 ± 61
Cc1cc(OCC(=O)Nc2ccc(C(C)C)cc2)n(C)c(=O)c1C#N | 79 ± 12

Structure (SMILES) | percent growth [%]
COc1ccc(-c2cncc3ccc(C(=O)NCCCn4ccnc4)nc23)cc1 | 70.1 ± 27
Cc1nc(-c2ccccn2)nc(N2CCC(Cc3ccccc3)C2)c1Cl (stereo not given) | -0.158 ± 0.27
N=C(N)c1ccc(-c2cc(-c3ccccc3)on2)cc1 | 106 ± 55
CC(C)C(NC(=O)Cc1cccc2ccccc12)C(=O)Nc1cccc(C#N)c1 (stereo not given) | 158 ± 100
COc1ccc(C(=N)N)cc1-c1cn(-c2ccc(C(=N)N)cc2)nn1 | 75.7 ± 2.9
O=C(N[C@H](Cc1ccccc1)C(=O)Nc1ccccc1N1CCOCC1)c1cccs1 | 85.8 ± 16
Cc1ccccc1C(=O)N1N=C(Nc2ccccc2)SC1(C)C | 80.9 ± 23
CC(=O)N1CCc2cc3nc(C)cc(C)c3cc21 | 91.7 ± 27
O=C(C1CCN(c2nnc(-n3cccc3)s2)CC1)N1CCC(Cc2ccccc2)CC1 | 100 ± 41
COc1ccc(-c2cnc3ccc(NCc4ccc(S(N)(=O)=O)cc4)nn23)cn1 | 89.2 ± 15
O=C(NC1CC1)c1ccc(N2CCC(Cc3ccccc3)CC2)nc1 | 108 ± 16
COc1ccccc1CNC(=O)c1cc(C2CC2)nc2c1cnn2C(C)C | 83.8 ± 45
CNC(=O)C1Cc2c([nH]c3cc(Cl)ccc23)C2(CCN(CCc3ccccc3)CC2)N1 (stereo not given) | 77.4 ± 9
Cc1ccc(-c2cc(C(=O)Nc3cccnc3)c3cc(Br)ccc3n2)cc1 | 69.7 ± 1.4
Cc1cc(OCC(=O)NCc2ccccc2)c2cc(Br)ccc2n1 | 176 ± 160
Brc1cncc(-c2cc(NCCCn3ccnc3)nc(-c3ccccc3)n2)c1 | 43.7 ± 51
Cc1cc(C)nc(-n2nc(C)cc2Nc2ccccc2)n1 | 0.0724 ± 0.12
O=C(C1CCN(c2cc(-n3cccc3)ncn2)CC1)N1CCc2ccccc2C1 | 59.5 ± 45
O=C(Nc1c(O)cccc1-c1nc2c(C(=O)O)cccc2o1)c1cc(-c2ccccc2)on1 | 11.1 ± 6.9
CCn1ncc2c(NC3CCOCC3)c(CNC(=O)c3ccnn3C)c(C)nc21 | 85.7 ± 26
